Assay results published in the supplement of paper PMC7411054.

Experiments:
Conditions in all cases: treatment time: 24 h
A549-ACTB-RAB5A [1] = experiment: lowest phenotypically active concentration; higher = less potent
Method in brief: (§1)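 Four wells per concentration (0.3, 1, 3 or 9 µM) were treated for 24 h in each of fifteen gene-edited reporter lines from A549, HepG2 and WPMY1 cells, then imaged live. After normalising live-cell features to solvent control wells, deviation was defined as ≥3 of 4 wells lying past the 95th percentile of control Euclidean distances. Reproducibility was defined as a median replicate Pearson correlation above the 95th percentile of non-replicates. Both had to hold for phenotypic activity.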

A549-CANX-COX4 [2] = experiment: as above
Method in brief: as §1

A549-GM130-SQSTM1 [3] = experiment: as above
Method in brief: as §1

A549-TP53BP1-CLTA [4] = experiment: as above
Method in brief: as §1

A549-TUBA1B-RELA [5] = experiment: as above
Method in brief: as §1

A549-ACTB-RAB5A [6] = experiment: phenotypically active (imaging signature differs from DMSO and reproducible) at any of 0.3-9 uM (binary (1 = active, 0 = inactive)); higher = active
Method in brief: as §1

A549-CANX-COX4 [7] = experiment: as above
Method in brief: as §1

A549-GM130-SQSTM1 [8] = experiment: as above
Method in brief: as §1

A549-TP53BP1-CLTA [9] = experiment: as above
Method in brief: as §1

A549-TUBA1B-RELA [10] = experiment: as above
Method in brief: as §1

HepG2-ACTB-RAB5A = experiment: as above
Method in brief: as §1

HepG2-CANX-COX4 = experiment: as above
Method in brief: as §1

HepG2-GM130-SQSTM1 = experiment: as above
Method in brief: as §1

HepG2-TP53BP1-CLTA = experiment: as above
Method in brief: as §1

HepG2-TUBA1B-RELA = experiment: as above
Method in brief: as §1

WPMY1-ACTB-RAB5A = experiment: as above
Method in brief: as §1

WPMY1-CANX-COX4 = experiment: as above
Method in brief: as §1

WPMY1-GM130-SQSTM1 = experiment: as above
Method in brief: as §1

WPMY1-TP53BP1-CLTA = experiment: as above
Method in brief: as §1

WPMY1-TUBA1B-RELA = experiment: as above
Method in brief: as §1

SMILES | lowest phenotypically active concentration (A549-ACTB-RAB5A [1]) | lowest phenotypically active concentration (A549-CANX-COX4 [2]) | lowest phenotypically active concentration (A549-GM130-SQSTM1 [3]) | lowest phenotypically active concentration (A549-TP53BP1-CLTA [4]) | lowest phenotypically active concentration (A549-TUBA1B-RELA [5]) | phenotypically active (A549-ACTB-RAB5A [6]) | phenotypically active (A549-CANX-COX4 [7]) | phenotypically active (A549-GM130-SQSTM1 [8]) | phenotypically active (A549-TP53BP1-CLTA [9]) | phenotypically active (A549-TUBA1B-RELA [10]) | phenotypically active (HepG2-ACTB-RAB5A) | phenotypically active (HepG2-CANX-COX4) | phenotypically active (HepG2-GM130-SQSTM1) | phenotypically active (HepG2-TP53BP1-CLTA) | phenotypically active (HepG2-TUBA1B-RELA) | phenotypically active (WPMY1-ACTB-RAB5A) | phenotypically active (WPMY1-CANX-COX4) | phenotypically active (WPMY1-GM130-SQSTM1) | phenotypically active (WPMY1-TP53BP1-CLTA) | phenotypically active (WPMY1-TUBA1B-RELA)
Cc1ccc(NC(=O)c2ccc(CN3CCN(C)CC3)cc2)cc1Nc1nc(-c2cccnc2)cs1 [masitinib] | 3 µM | 9 µM | 3 µM | 9 µM | 3 µM | 1 (active) | 1 (active) | 1 (active) | 1 (active) | 1 (active) | 1 (active) | 1 (active) | 1 (active) | 1 (active) | 1 (active) | 1 (active) | 1 (active) | 1 (active) | 1 (active) | 1 (active)
COCC(=O)O[C@]1(CCN(C)CCCc2nc3ccccc3[nH]2)CCc2cc(F)ccc2[C@@H]1C(C)C [mibefradil] | 3 µM | 9 µM | 3 µM | 9 µM | 3 µM | 1 (active) | 1 (active) | 1 (active) | 1 (active) | 1 (active) | 1 (active) | 1 (active) | 1 (active) | 1 (active) | 1 (active) | 1 (active) | 1 (active) | 1 (active) | 1 (active) | 1 (active)
C[C@@H]1CN(CC(=O)Nc2ccc3c(c2)Cc2cccc(-c4cc(=O)cc(N5CCOCC5)o4)c2S3)C[C@H](C)O1 | 3 µM | 9 µM | 3 µM | 9 µM | 9 µM | 1 (active) | 1 (active) | 1 (active) | 1 (active) | 1 (active) | 1 (active) | 1 (active) | 1 (active) | 1 (active) | 1 (active) | 1 (active) | 1 (active) | 1 (active) | 1 (active) | 1 (active)
Nc1cccc(-c2cc3c(Oc4cccc(O)c4)ncnc3[nH]2)c1 | 1 µM | 1 µM | 9 µM | 1 µM | 1 µM | 1 (active) | 1 (active) | 1 (active) | 1 (active) | 1 (active) | 1 (active) | 1 (active) | 1 (active) | 1 (active) | 1 (active) | 1 (active) | 1 (active) | 1 (active) | 1 (active) | 1 (active)
CN[C@H]1CC[C@@H](c2ccc(Cl)c(Cl)c2)c2ccccc21 [sertraline] | 1 µM | 9 µM | 3 µM | 9 µM | 1 µM | 1 (active) | 1 (active) | 1 (active) | 1 (active) | 1 (active) | 1 (active) | 1 (active) | 1 (active) | 1 (active) | 1 (active) | 1 (active) | 1 (active) | 1 (active) | 1 (active) | 1 (active)
